Outcome and Potency data for 33 molecules are collected here from PubChem BioAssay (NCATS).

A short description of assay [1]: qHTS of pediatric cancer cell lines to identify multiple opportunities for drug repurposing: Primary screen for MG 63 (6-TG R) cells (AID 1347105). Further: nearly all actives have a fitted effect of over 50% in size. Conditions: MG 63 (6-TG R) viability, CellTiter-Glo, 48 h; series mostly up to 46 µM. The essentials:
(§1)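 Cells plated at 500-1,000/well in growth medium, compounds added after 5 h. MIPE tested at 11 points (from 0.78 nM), NPC at 8 points (from 0.59 nM). CellTiter-Glo luminescence after 48 h; concentration-response curves from primary screen.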
For orientation: Quantitative high-throughput screening tests each substance at several concentrations.

Assay [2] in a line: qHTS of pediatric cancer cell lines to identify multiple opportunities for drug repurposing: Primary screen for Rh30 cells (AID 1347107). Further: nearly all actives have a fitted effect of over 75% in size. Conditions: Rh30 rhabdomyosarcoma viability, CellTiter-Glo luminescence, 48 h; series mostly up to 46 µM. The essentials:
(§2)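 Cells (500-1,000/well) in growth media were settled 5 h at 37 degrees C, then given compounds for 48 h. Viability was read as CellTiter-Glo luminescence. Primary runs used MIPE at 11 points (0.78 nM-46 µM) and NPC at 8 points (0.59 nM-46 µM); follow-ups used 11 points.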

Assay [3] can be described thus: qHTS of pediatric cancer cell lines to identify multiple opportunities for drug repurposing: Primary screen for Rh41 cells (AID 1347108).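 Further: luminescence drop marks cytotoxic hits; nearly all actives have a fitted effect of over 70% in size.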 Conditions: Rh41 rhabdomyosarcoma viability, CellTiter-Glo luminescence, 48 h; series mostly up to 46 µM. The procedure, abridged: as §1
The nature of assay [4]: qHTS of pediatric cancer cell lines to identify multiple opportunities for drug repurposing: Primary screen for control Hh wild type fibroblast cells (AID 1347106).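 Further: a drop in luminescence marks cytotoxicity and a rise apparent proliferation; nearly all actives have a fitted effect of over 55% in size.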 As to conditions: Hh wild-type fibroblast viability, CellTiter-Glo luminescence, 48 h; series mostly up to 46 µM. The essentials:
as §2

Assay [5] is described as follows: qHTS of pediatric cancer cell lines to identify multiple opportunities for drug repurposing: Confirmatory screen for NB1643 cells (AID 1347109). Further: nearly all actives have a fitted effect of over 45% in size. As to conditions: NB1643 neuroblastoma cell viability; series mostly up to 45.9 µM. The essentials: as §2
A short description of assay [6]: qHTS of pediatric cancer cell lines to identify multiple opportunities for drug repurposing: Confirmatory screen for A673 cells (AID 1347110).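 Further: cells exposed to compound for 48 h before the viability read; nearly all actives have a fitted effect of over 65% in size.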 As to conditions: A673 Ewing sarcoma cell viability; series mostly up to 45.9 µM. The essentials:
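Concentration-response curves came straight from titrations: 11 points (0.78 nM to 46 µM) for MIPE and several concentrations (0.59 nM to 46 µM) for NPC in primary, 11 points in follow-up. Readout: ATP luminescence at 48 h.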

Assay [7] can be described thus: qHTS of pediatric cancer cell lines to identify multiple opportunities for drug repurposing: Confirmatory screen for BT-12 cells (AID 1347112). Further: nearly all actives have a fitted effect of over 55% in size. As to conditions: BT-12 rhabdoid tumor cells, viability; series mostly up to 45.9 µM. The procedure, abridged:
as §2

Assay [8] in a line: qHTS of pediatric cancer cell lines to identify multiple opportunities for drug repurposing: Confirmatory screen for DAOY cells (AID 1347114). Further: nearly all actives have a fitted effect of over 65% in size. Conditions: DAOY medulloblastoma cells viability, cytotoxicity qHTS; series mostly up to 45.9 µM. The procedure, abridged: (§3)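 Viability measured as metabolically active cells via CellTiter-Glo luminescence following 48 hours of compound exposure, 11-point dilutions in confirmatory testing. 500-1,000 cells/well plated 5 hours before dosing; controls were DMSO and 2.3 µM bortezomib.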

The nature of assay [9]: qHTS of pediatric cancer cell lines to identify multiple opportunities for drug repurposing: Confirmatory screen for NB-EBc1 cells (AID 1347115).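 Further: cells exposed to compound for 48 h before the viability read; nearly all actives have a fitted effect of over 45% in size.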 Conditions: NB-EBc1 neuroblastoma cells, viability (cytotoxicity); series mostly up to 45.9 µM. The procedure, abridged: as §2
Assay [10] in a line: qHTS of pediatric cancer cell lines to identify multiple opportunities for drug repurposing: Confirmatory screen for BT-37 cells (AID 1347117). Further: nearly all actives have a fitted effect of over 55% in size. Conditions: BT-37 pediatric cancer cells, viability; series mostly up to 45.9 µM. The essentials: as §2
Assay [11] is described as follows: qHTS of pediatric cancer cell lines to identify multiple opportunities for drug repurposing: Confirmatory screen for MG 63 (6-TG R) cells (AID 1347119). Further: nearly all actives have a fitted effect of over 55% in size. Conditions: MG-63 (6-TG resistant) osteosarcoma viability; series mostly up to 45.9 µM. The procedure, abridged: as §2
Assay [12] in a line: qHTS of pediatric cancer cell lines to identify multiple opportunities for drug repurposing: Confirmatory screen for control Hh wild type fibroblast cells (AID 1347121). Further: nearly all actives have a fitted effect of over 70% in size. Conditions: viability qHTS; series mostly up to 45.9 µM. The essentials: as §2
The nature of assay [13]: qHTS of pediatric cancer cell lines to identify multiple opportunities for drug repurposing: Confirmatory screen for U-2 OS cells (AID 1347122). Further: nearly all actives have a fitted effect of over 65% in size. As to conditions: U-2 OS osteosarcoma cell viability; series mostly up to 45.9 µM. The essentials: as §2
The nature of assay [14]: qHTS of pediatric cancer cell lines to identify multiple opportunities for drug repurposing: Confirmatory screen for Rh41 cells (AID 1347123).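 Further: 48 h compound exposure; nearly all actives have a fitted effect of over 60% in size.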 Conditions: Rh41 rhabdomyosarcoma cells, viability/cytotoxicity qHTS; series mostly up to 45.9 µM. The procedure, abridged: as §2
Assay [15] is described as follows: qHTS of pediatric cancer cell lines to identify multiple opportunities for drug repurposing: Confirmatory screen for RD cells (AID 1347124).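 Further: cells exposed to compound for 48 h before viability readout; nearly all actives have a fitted effect of over 65% in size.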 Conditions: RD rhabdomyosarcoma cell viability; series mostly up to 45.9 µM. The procedure, abridged:
as §2

Assay [16] can be described thus: qHTS of pediatric cancer cell lines to identify multiple opportunities for drug repurposing: Confirmatory screen for Rh18 cells (AID 1347125). Further: nearly all actives have a fitted effect of over 55% in size. As to conditions: Rh18 rhabdomyosarcoma cells, viability; series mostly up to 45.9 µM. The procedure, abridged:
as §2

Assay [17] can be described thus: qHTS of pediatric cancer cell lines to identify multiple opportunities for drug repurposing: Confirmatory screen for SK-N-MC cells (AID 1347111).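 Further: potency means the concentration at half of the fitted maximal effect; cells exposed to compound for 48 h before the readout; nearly all actives have a fitted effect of over 70% in size.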 Conditions: SK-N-MC cell viability. The procedure, abridged: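 Metabolically active cells were quantified by ATP-dependent luminescence (CellTiter-Glo, 15 min at room temperature) following 48 h treatment. Cells had been plated at 500-1,000 per well and settled for 5 h beforehand.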

The nature of assay [18]: qHTS of pediatric cancer cell lines to identify multiple opportunities for drug repurposing: Confirmatory screen for LAN-5 cells (AID 1347113). Further: nearly all actives have a fitted effect of over 65% in size. As to conditions: LAN-5 neuroblastoma cell viability; series mostly up to 45.9 µM. The essentials:
as §2

A short description of assay [19]: qHTS of pediatric cancer cell lines to identify multiple opportunities for drug repurposing: Confirmatory screen for SJ-GBM2 cells (AID 1347116). Further: nearly all actives have a fitted effect of over 60% in size. As to conditions: SJ-GBM2 glioblastoma cells, viability; series mostly up to 45.9 µM. The procedure, abridged:
as §3

Assay [20] can be described thus: qHTS of pediatric cancer cell lines to identify multiple opportunities for drug repurposing: Confirmatory screen for TC32 cells (AID 1347118). Conditions: TC32 Ewing sarcoma cells viability qHTS. The essentials:
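Measured quantity: luminescence from CellTiter-Glo, reflecting metabolically active TC32 cells following 48 h of compound. Curves came straight from multi-point titrations, with 8 or 11 points in primary and 11 in confirmatory screening.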

The structures appear in SMILES notation. Records with an inconclusive call do not appear. The source made the active and inactive calls. The call rests on the fitted dose curve; in most records, active means well fitted curve in the direction sought with a large enough effect; inconclusive means small, poorly fitted or top-dose-only effect, or another doubt; inactive means no such curve, though single readings can be large; an effect the other way counts as inactive or inconclusive.

Turning to `COc1ccc(O)cc1`, the call in [1], in [2] and in [3] was inactive.
In the case of `C=CCN1C[C@H](C(=O)N(CCCN(C)C)C(=O)NCC)C[C@@H]2c3cccc4[nH]cc(c34)C[C@H]21`, the molecule was called inactive in [1], in assay [2] and in assay [3].
Regarding `Cc1cccc(C)c1NC(=O)CC12CCCN1CCC2`, the molecule was classed as inactive in assay [4] and in assay [2].
Consider `Cc1ccc2c(c1)c1c3n2CCNC3CCC1` (stereo not drawn), for which the call in assay [1], in assay [2] and in assay [3] was inactive.
In the case of `C=CCSCC1Nc2cc(Cl)c(S(N)(=O)=O)cc2S(=O)(=O)N1` (stereo not drawn), the call in [1], in [2] and in [3] was inactive.
For `CC(=O)Oc1cccc(O)c1`, the result in assay [1] and in [2] was inactive.
For the molecule `C/C(=C(\CCO)SS/C(CCO)=C(\C)N(C=O)Cc1cnc(C)nc1N)N(C=O)Cc1cnc(C)nc1N`, the result in [1], in assay [2] and in assay [3] was inactive.
As for `CCOc1ccc(C(=O)OCCN(CC)CC)cc1`, the molecule was called inactive in [1] and in assay [2].
In the case of `CC(=O)Oc1cccc(C)c1`, the molecule was called inactive in [1], in assay [2] and in [3].
As for `CN1C(C)(C)CCCC1(C)C`, the outcome in assay [1] and in assay [2] was inactive.
As for `O=C(O)CNC(=O)c1ccccc1I`, the molecule was called inactive in assay [4] and in assay [2].
Turning to `O=C(O)c1ccc[n+]([O-])c1`, the molecule was called inactive in assay [1], in assay [2] and in assay [3].
For `CC[C@H](C)[C@H](N)C(=O)O`, the molecule was called inactive in [1], in assay [2] and in assay [3].
In the case of `O[C@@H]1CO[C@H]2[C@@H]1OC[C@@H]2O`, the molecule was called inactive in assay [1] and in assay [2].
On to `O=C(c1ccccc1)C(O)c1ccccc1` (stereo not drawn), for which the outcome in assay [1], in [2] and in assay [3] was inactive.
Turning to `COCC(=O)Nc1c(I)c(C(=O)NCC(O)CO)c(I)c(C(=O)N(C)CC(O)CO)c1I` (stereo not drawn), the molecule was called inactive in [1], in [2] and in [3].
Take `CCN1CC(CCN2CCOCC2)C(c2ccccc2)(c2ccccc2)C1=O` (stereo not drawn): the result in assay [1], in assay [2] and in assay [3] was inactive.
As for `O=C(/C=C/c1ccccc1)OCc1ccccc1`, the result in assay [1], in assay [2] and in assay [3] was inactive.
Take `Cc1ccsc1C(=CCCN1CCC[C@@H](C(=O)O)C1)c1sccc1C`: the molecule was classed as inactive in assay [1], in [2] and in [3].
With `COc1cc(C(=O)NCCCCCC(=O)O)cc(OC)c1OC`, the call in [1], in [2], in assay [7], in assay [8], in assay [9] and in assay [11] was inactive. Moreover, the call in assay [12] and in [13] was inactive. Besides, the Potency result in [5], in assay [6], in assay [10], in assay [14], in assay [15] and in assay [16] was “inactive” in each case.
Regarding `CCOC(=O)OC(C)OC(=O)[C@@H]1N2C(=O)[C@@H](NC(=O)[C@H](N)c3ccccc3)[C@H]2SC1(C)C` (stereo partly drawn), the call in assay [1] and in assay [2] was inactive.
Consider `COc1ccccc1OC(=O)Oc1ccccc1OC`, for which the molecule was called inactive in assay [1], in assay [2] and in assay [3].
Take `CC(=O)OCC(COC(C)=O)OC(C)=O`: the molecule was classed as inactive in assay [1], in [2] and in assay [3].
Consider `CC(N)CCCC(C)(C)O` (stereo not drawn), for which the result in assay [1], in [2] and in assay [3] was inactive.
As for `CCc1nnc(NS(=O)(=O)c2ccc(N)cc2)s1`, the outcome in [1] and in assay [2] was inactive.
Turning to `O=C(O)c1ccc(OCCCOc2ccc(C(=O)O)cc2)cc1`, the call in [1], in assay [2] and in [3] was inactive.
As for `COc1ccc(NS(=O)(=O)c2ccc(N)cc2)nn1`, the molecule was called inactive in [1], in assay [2] and in assay [3].
Consider `C/C=C1\[C@H]2C=C(C)C[C@]1(N)c1ccc(=O)[nH]c1C2`, for which the result in assay [1], in [2] and in assay [3] was inactive.
`Cc1ccccc1N=Nc1ccc(N=Nc2c(O)ccc3ccccc23)c(C)c1`: the molecule was called inactive in assay [1], in assay [2] and in assay [3].
As to `CCN[C@H]1CN(CCCOC)S(=O)(=O)c2sc(S(N)(=O)=O)cc21`, the molecule was called inactive in assay [1], in assay [2] and in [3].
With `Cc1ccc(S(=O)(=O)NC(=O)NC2CCCCCCC2)cc1`, the call in assay [1], in assay [2] and in [3] was inactive.
For `Nc1ccc(S(=O)(=O)c2ccc(N)cc2)cc1`, the molecule was classed as inactive in [1] and in [2].
As to `CC(=O)[C@@]1(O)CC[C@H]2[C@@H]3C[C@H](C)C4=CC(=O)C=C[C@]4(C)[C@@]3(F)[C@@H](O)C[C@@]21C`, the Potency entry in assay [5], in assay [6], in assay [18], in [10], in assay [15] and in assay [16] was “inactive” in each case. Besides, the Potency in [17] was 23.3 µM (active); in assay [20], 2.93 µM (active). Besides, the molecule was classed as inactive in [7], in assay [8], in [9], in assay [19], in [11] and in assay [12]. In addition, the result in assay [13] was inactive.
